Screens as filed in PubChem BioAssay.
SW480 rerep: inducers of DNA re-replication in SW480 colon cancer cells | SW480 DNA re-replication, Hoechst DNA content imaging, 48 h | Potency, µM (doses to about 46.1 µM), for the others: at the highest dose re-replication activation, most hits filed as activators | actives 1.8% (n = 340,000) | AID 624297; also: potency is read from the fitted curve at half-maximal effect; % of control where 0% means no effect; nearly all actives have a fitted effect of over 55% in size
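Per well, 250 cells were exposed to pinned compound for 48 hr. Nuclear DNA was visualised with Hoechst (40 min, 37 C) and total object intensity recorded by fluorescence scanning.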
KB-V1 MDR tox: kills drug-selected multidrug resistant KB-V1 cells; KB-V1 MDR cells viability, CellTiter-Glo, 72 h; Potency, µM (series often up to 46.1 µM), most hits filed as cytotoxic; actives 3.4% (n = 400,000); also: potency is read from the fitted curve at half-maximal effect; % is scaled to controls: 0 for no effect and ±100 for the full control effect; nearly all actives have a fitted effect of over 60% in size
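qHTS viability screen in drug-selected KB-V1 MDR cells: 72 h compound treatment at 37 degrees C, ATP luminescence end point.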
KB-3-1 tox: kills parental KB-3-1 adenocarcinoma cells. KB-3-1 viability, CellTiter-Glo ATP luminescence, 72 h. Potency, µM (titrated, usually from 46.1 µM), most hits filed as cytotoxic. actives 1.4% (n = 400,000). AID 1347075; also: potency is read from the fitted curve at half-maximal effect; % is scaled to controls: 0 for no effect and ±100 for the full control effect; nearly all actives have a fitted effect of over 60% in size
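Cytotoxicity in the drug-sensitive parental line KB-3-1 was scored as loss of CellTiter-Glo luminescence following 72 h incubation with compound. Values come from curve fitting of normalized concentration-response data.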
IL-1B inflam inh: blocks inflammasome-driven IL-1 beta release; THP-1 LPS/ATP IL-1B secretion, AlphaLISA, 16 h; active compounds read low; activity change, % at 57.5 µM; actives 4.7% (n = 360,000); in the data active = activity change below about -50%; inconclusive = mostly about -30% to -49%; also: % is scaled to controls: 0 for no effect and ±100 for the full control effect
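Secreted IL-1B measured by AlphaLISA bead assay after 16 h compound exposure of THP-1 cells; compounds (final up to 57.5 uM) added 1 h before LPS (250 ng/mL) and ATP (1.25 mM) stimulation; lower signal means less secretion.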
MCF10A rerep: induces DNA re-replication in MCF 10a normal breast cells | Potency, µM (top dose mostly 46.1 µM), without a hit: at the highest dose activity, positive = re-replication, usual class: activators | actives 2.9% (n = 350,000) | MCF 10A DNA re-replication, Hoechst nuclear intensity, 48 h; also: potency is read from the fitted curve at half-maximal effect; % of control where 0% means no effect; nearly all actives have a fitted effect of over 50% in size
* marks the source's active call; other numbers are inactive results; i = inactive; ? = inconclusive; · = no result given; [ ] = another dose, or the depositor's remark. The list is not random: actives were taken first. Their share in the collection is about 9.9%. Unless noted, calls follow the shape of the dose curve; as a rule, active = well fitted curve in the direction sought with a large enough effect; inconclusive = small, poorly fitted or top-dose-only effect, or another doubt; inactive = no such curve, though single readings can be large; an effect the other way counts as inactive or inconclusive.

SMILES	SW480 rerep	KB-V1 MDR tox	KB-3-1 tox	IL-1B inflam inh	MCF10A rerep
CCC(Sc1nnc2c(n1)[nH]c1ccccc12)C(=O)Nc1nnc(C(C)C)s1 (stereo not drawn)	·	i	i	·	·
O=S1(=O)N=C(Oc2ccc(-c3ccccc3)cc2)c2ccccc21	·	i	i	·	·
CCOC(=O)c1ccc(CNC(=O)Cn2nnc(-c3ccccc3)n2)o1	-0.2%	i	i	25.1	8.2%
Cc1noc(C)c1CSCC(=O)Nc1cc(S(=O)(=O)N2CCCCC2)ccc1OC(C)C	-10.7%	i	i	-20.4	-1.9%
COc1cc(NC(=O)C(CCSC)NS(=O)(=O)c2ccc3c(c2)oc(=O)n3C)cc(OC)c1 (stereo not drawn)	·	i	i	·	·
Cc1ccc(CNC(=O)c2nn(C)c(C)c2[N+](=O)[O-])cc1	0.517µM*	i	i	0.0	-71.7%
O=C(CN(c1ccccc1F)S(=O)(=O)c1ccccc1)NC1CCCCCC1	1.4%	4.61µM*	i	2.5	-1.2%
C/C(=N\NC(=O)Cc1ccccc1)c1cccnc1	2.8%	i	i	-24.6	2.1%
CCN(C[C@H]1N[C@@](Cc2ccccc2)(C(=O)OC)[C@H]2C(=O)N(Cc3ccccc3)C(=O)[C@@H]12)C(C)=O	15.1%	i	?	-86.3*	-0.8%
N#Cc1c(NC(=O)c2ccc(Br)o2)n(-c2ccccc2)c2nc3ccccc3nc12	?	i	i	41.7	?
O=S(=O)(Nc1ccc2c(c1)OCO2)c1ccccc1	-14.6%	?	i	-23.6	1.0%
CCc1c(C)nc2ncnn2c1NCCc1ccc(OC)c(OC)c1	-1.9%	9.2µM*	23.1µM*	14.9	-6.8%
COc1cccc(CNCc2cccc(OC)c2O)c1O	-2.0%	18.4µM*	i	4.8	-0.8%
Cc1ccc(-c2nc3c4ccccc4n(CC(=O)N4CCN(c5ccccc5F)CC4)c(=O)n3n2)cc1	·	i	i	·	·
CC(=O)N1c2ccc(S(=O)(=O)N3CCCCCC3)cc2CC1C(=O)NCc1ccccc1 (stereo not drawn)	·	i	i	·	·
Cc1ccc(S(=O)(=O)Nc2cccc(C(=O)NCCCN3CCCC3=O)c2)cc1F	-6.9%	i	i	11.4	1.5%
Cc1cc(NC(=O)CSc2nc3c(sc4ccccc43)c(=O)n2CCCN2CCOCC2)n[nH]1	7.31µM*	i	13µM*	-1.0	?
Cc1cc(C)nc(Sc2nc(C)nc3c2oc2ccccc23)n1	?	?	20.6µM*	?	?
Cc1ccc(C)c(CN2CCC(CNC(=O)Nc3ccc(C)c(C)c3)CC2)c1	?	18.4µM*	?	-64.1*	?
CCC(=NC)C1=C(O)CC(c2ccccc2)CC1=O (stereo not drawn)	-6.0%	i	i	-1.3	-0.8%
CC[C@@]1(c2ccccc2)C(=O)N(C(=O)OC)N1C(=O)OC	4.0%	i	i	?	?
COc1cccc(C(=O)NCCS(=O)(=O)NCCCc2ccccc2)c1	-2.8%	16.4µM*	i	0.0	-5.3%
Cc1cc(Cl)c2oc(C(=O)N3CCN(c4cnccn4)CC3)c(C)c2c1	·	i	i	-20.7	·
CC(C)=C[C@H]1C[C@H](C)[C@H]2CC[C@H](C)c3c(O[C@@H]4OC[C@@H](O)[C@H](O)C4O)c(O)c(C)c1c32 (stereo partly drawn)	-92.2%[9.22 µM]	i	i	-74.2*	20.6µM*
CCN(CC)S(=O)(=O)c1cc(C(=O)Nc2ccccc2[N+](=O)[O-])ccc1Cl	16.4µM*	?	i	-88.9*	?
SMILES	SW480 rerep	KB-V1 MDR tox	KB-3-1 tox	IL-1B inflam inh	MCF10A rerep
COCC1CCCCC1OS(N)(=O)=O (stereo not drawn)	-2.8%	i	i	-0.4	8.9%
COc1ccc(NC(=O)c2ccc(-n3cccn3)c([N+](=O)[O-])c2)cc1	-117.2%	?	i	?	2.5%
CCOc1ccc(C(C)NC(=O)C2CCN(S(=O)(=O)c3ccc(OC)cc3)CC2)cc1OCC (stereo not drawn)	4.2%	20.6µM*	i	-13.0	0.8%
O=C(NCc1ccccc1)c1ccc(C(=O)N(C2CCCCC2)C2CCCCC2)cc1	8.2%	23.1µM*	?	?	-1.8%
N#CCCN1CCN(Cc2cc(-c3ccccc3)ccc2O)CC1	-1.3%	20.6µM*	i	-3.9	?
COc1ccc2cc(C3(C)NC(=O)N(CC(=O)NCCC4=CCCCC4)C3=O)ccc2c1 (stereo not drawn)	10.4%	16.4µM*	i	9.5	10.1%
Cc1ccc(C)n1-c1ccc(C(=O)/C=C/N(C)C)cc1	?	i	i	-86.6*	23.1µM*
Cc1cccc(C)c1NC(=O)C1C(c2ccc3c(c2)OCO3)=Nc2ccccc2N1C(=O)c1ccccn1 (stereo not drawn)	·	?	?	40.4	·
CSC1=C(C#N)C(c2ccc(Cl)cc2)C2=C(CC(C)(C)CC2=O)N1 (stereo not drawn)	20.6%	20.6µM*	?	-3.4	?
O=C(NCCCN1CCCC1)c1ccc2c(c1)N(Cc1ccc(F)cc1)C(=O)c1ccccc1S2=O (stereo not drawn)	-7.5%	?	i	-26.1	8.6%
c1ccc(-c2nnc(N3CCN(c4ccccn4)CC3)c3ccccc23)cc1	1.8%	?	?	-72.8*	?
O=C(COC(=O)/C=C/c1ccco1)NCCN1C(=O)CSC1=O	-7.6%	i	i	-21.6	-3.0%
CCCCC(=O)N(C)c1c(CC)nc2c(OCC(=O)c3ccc(F)cc3)cccn12	·	i	i	-3.6	·
COc1ccc(-c2cc3nc(-c4ccccc4)cc(N4CCC5(CC4)OCCO5)n3n2)cc1	23.1µM*	i	i	-6.3	20.4%
CC(=O)c1cc(-c2ccccc2)n(CC(=O)N2CCN(C3CCCC3)CC2)c1C	-0.6%	i	i	-14.8	-0.5%
N#C/C(=C/c1ccncc1)c1nc2ccccc2s1	1.3%	i	i	0.9	?
O=S1(=O)c2ccc(Br)cc2OC(COCc2ccccc2)CN1Cc1ccccc1 (stereo not drawn)	?	?	i	-2.2	-6.0%
Clc1nnc(N2CCCCC2)c2ccccc12	?	?	i	-81.3*	?
COc1ccc(NC(=O)CSc2nnc(-c3ccccc3C)n2C)cc1	-2.4%	14.6µM*	i	12.4	7.9%
COc1ccc(-n2cc(-c3ccccc3)c3c(=O)[nH]cnc32)cc1	-0.3%	i	i	-82.2*	8.7%
Cc1cccc(CC(Cc2nc3ccccc3[nH]2)c2nc3ccccc3[nH]2)c1 (stereo not drawn)	20.3%	?	?	-75.5*	?
O=S(=O)(N/N=C\c1ccc2c(c1)OCO2)c1ccc(Cl)cc1	-5.5%	i	i	-2.3	-4.4%
